Inconclusive results are not listed. Active and inactive are the calls of the source. How the source made its calls: active means hit-call score of the fitted dose curve at least 0.9, where 1 is the maximum; inconclusive means response in the unintended direction; inactive means score below 0.9.
test: Tanguay_ZF_120hpf_SWIM_legacy: (Legacy) Oregon State University Tanguay Lab 120 Hour Post-fertilization zebrafish Assay for Swim Bladder Malformation (AID 2283654);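 further: swim bladder malformation in each larva scored yes or no under brightfield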
Experimental: Tanguay_ZF_120hpf_legacy is a whole embryo, multiplexed endpoint assay using zebrafish larvae exposed for 120 hours post fertilization on a 96-well plate.Tanguay_ZF_120hpf_SWIM_legacy is one of one assay component(s) measured or calculated from the Tanguay_ZF_120hpf_legacy assay. It is designed to make measurements of zebrafish development as detected with brightfield microscopy of developing zebrafish embryos.Data from the assay component Tanguay_ZF_120hpf_SWIM_legacy was analyzed into 1 assay endpoints. This assay endpoint, Tanguay_ZF_120hpf_SWIM_legacy, was analyzed in the positive analysis fitting direction relative to DMSO as the negative control and baseline of activity. Using a type of morphology reporter, gain-of-signal activity can be used to understand changes in developmentals as they relate to the whole embryo. To generalize the intended target to other relatable targets, this assay endpoint is annotated to the zebrafish development intended target family, where the subfamily is swim bladder morphogenesis.
Zebrafish husbandry: Tropical 5D wild-type adult zebrafish were housed in at an approximate density of 1000 per 100 gallon tank at the Sinnhuber Aquatic Research Laboratory, Oregon State University, Corvallis, OR. Each tank was kept at standard laboratory conditions of 28C on a 14-h light/10-h dark photoperiod in fish water consisting of reverse osmosis water supplemented with a commercially available salt (Instant Ocean). Spawning funnels were placed into the tanks the night prior, and embryos were collected and staged. To increase bioavailability, the chorion was enzymatically removed using pronase (63.6mg/ml, >/= 3.5U/mg, Sigma-Aldrich: P5147) at 4 hours post fertilization (hpf) using a custom automated dechorionator.Chemical exposures: Six hpf dechorionated embryos were placed 1 embryo per well in a 96-well plate prefilled with 90 ul of EM using automated embryo placement systems (AEPS). Ten microliters of each row of dilution plate 2 was added to 2 exposure plates. The final DMSO concentration used was 0.64% (vol/vol). Thirty-two embryos were also exposed to 5uM trimethyltin chloride (positive control). Plates were sealed to prevent evaporation and foil covered to reduce light exposure and kept in a 28C incubator. Embryos were statically exposed until 120 hpf. At 24 hpf, embryos were assessed for photomotor response using a custom photomotor response analysis tool (PRAT) and for developmental toxicity endpoints (MO24: mortality at 24 hpf, DP: developmental progression, SM: spontaneous movement, and NC: notochord distortion). At 120 hpf, locomotor activity was measured using Viewpoint Zebralab and assessed for 18 endpoints. Zebrafish acquisition and analysis program (ZAAP), a custom program designed to inventory, acquire, and manage zebrafish data, was used to collect developmental endpoints as either present or absent (i.e., binary responses were recorded). If mortality occurred for an embryo (at either 24 or 120 hpf), the non-mortality endpoints were not measured.

Row | Compound | outcome | AC50
1 | Nc1cc2c3c(c1)C(c1ccccc1)=N[C@@H](NC(=O)c1cccnc1)C(=O)N3CC2 | inactive | –
2 | CSC(C)(C)C=NO | inactive | –
3 | CCOP(=S)(OCC)SCSCC | inactive | –
4 | Nc1ccc2ccccc2c1 | inactive | –
5 | Cc1ccc(N)cc1N | inactive | –
6 | c1ccc(OP(Oc2ccccc2)Oc2ccccc2)cc1 | inactive | –
7 | CCCN(CCC)c1c([N+](=O)[O-])cc(C(C)C)cc1[N+](=O)[O-] | inactive | –
8 | ClC1=C(Cl)C2(Cl)C3C(Cl)C(Cl)CC3C1(Cl)C2(Cl)Cl (configuration not stated) | inactive | –
9 | CCOc1ccc(C(C)(C)COCc2cccc(Oc3ccccc3)c2)cc1 | inactive | –
10 | c1ccc2c(c1)Nc1ccccc1S2 | inactive | –
11 | O=P(Oc1ccccc1)(Oc1ccccc1)Oc1ccccc1 | inactive | –
12 | ClC(Cl)c1ccccc1 | inactive | –
13 | CC(Cc1ccc(OCC(=O)O)cc1)NCC(O)c1csc(C(F)(F)F)n1 (configuration not stated) | inactive | –
14 | CCC1(c2ccccc2)C(=O)N=C(O)NC1=O (configuration not stated) | inactive | –
15 | O=C(O)C1C(C(=O)O)C2(Cl)C(Cl)=C(Cl)C1(Cl)C2(Cl)Cl (configuration not stated) | inactive | –
16 | O=[N+]([O-])c1ccccc1 | inactive | –
17 | COCCOCCO | inactive | –
18 | CCCCc1ccccc1 | inactive | –
19 | CCOP(=S)(Oc1ccc([N+](=O)[O-])cc1)c1ccccc1 (configuration not stated) | inactive | –

Row | Compound | outcome | AC50
20 | Cc1cccc(N)c1 | inactive | –
21 | CCNc1nc(Cl)nc(NC(C)(C)C)n1 | inactive | –
22 | CCCCCCCc1ccc(O)cc1 | inactive | –
23 | Nc1ccc(Cl)cc1 | inactive | –
24 | Cc1ccc(O)cc1C | inactive | –
25 | CC(C)(C)c1ccc(O)cc1 | inactive | –
26 | CC(Cl)(Cl)C(=O)O | inactive | –
27 | CCC(C)(C)c1ccc(O)cc1 | – | 47.2 µM (active)
28 | CCCCN(CCCC)N=O | inactive | –
29 | CCN(CC)c1ccccc1 | inactive | –
30 | O=C(O)C(Cl)Cl | inactive | –
31 | CCCCN(CCCC)SN(C)C(=O)Oc1cccc2c1OC(C)(C)C2 | inactive | –
32 | c1cc2c3c(cccc3c1)CC2 | inactive | –
33 | CC(C)(C)OOC(C)(C)C | inactive | –
34 | CCOS(=O)(=O)OCC | inactive | –
35 | [N-]=[N+]=[N-] | inactive | –
36 | CCOC(=O)c1ccccc1C(=O)OCC | inactive | –
37 | O=P1(N(CCCl)CCCl)NCCCO1 (configuration not stated) | inactive | –

Reference: PubChem BioAssay (EPA / NIEHS)
